Source: PubChem BioAssay (NCATS)
Records with an inconclusive call do not appear. Entries that show only a call come without a potency. Unmarked numbers belong to inactive results. Active and inactive are the calls of the source. Calls come from the whole dose curve; as a rule, active = well fitted cell-killing curve with a large enough effect; inconclusive = small, poorly fitted or top-dose-only effect; inactive = no such curve, though single readings can be large or run the other way.

Tests used:
[1] = qHTS of pediatric cancer cell lines to identify multiple opportunities for drug repurposing: Primary screen for Rh30 cells (AID 1347107); note: nearly all actives have a fitted effect of over 75% in size
Procedure, shortened: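 Viability after 48 h compound treatment at 37C, 500-1,000 cells/well, read as ATP luminescence with CellTiter-Glo. Primary screens used 11-point (MIPE, 0.78 nM-46 µM) or 8-point (NPC, 0.59 nM-46 µM) final concentrations; follow-up screens used 11-point dilutions.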

[2] = qHTS of pediatric cancer cell lines to identify multiple opportunities for drug repurposing: Primary screen for Rh41 cells (AID 1347108);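 note: luminescence drop marks cytotoxic hits; nearly all actives have a fitted effect of over 70% in size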
Procedure, shortened: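 Plated cells (500-1,000 per well, growth media) were allowed to settle for 5 hours, treated with compound dilutions for 48 hours, then lysed with CellTiter-Glo for 15 min at room temperature before luminescence reading.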
Note: series mostly up to about 46 µM.

SMILES: Cn1cc[nH]c1=S
- outcome [1]: inactive
- Potency [2]: inactive

SMILES: CC(=O)O[C@@]12CO[C@@H]1C[C@H](O)[C@@]1(C)C(=O)[C@H](O)C3=C(C)[C@@H](OC(=O)[C@H](O)[C@@H](NC(=O)OC(C)(C)C)c4ccccc4)C[C@@](O)([C@@H](OC(=O)c4ccccc4)[C@H]21)C3(C)C
- outcome [1]: inactive

SMILES: Nc1ccc(S(=O)(=O)Nc2nccs2)cc1
- outcome [1]: inactive
- Potency [2]: inactive

SMILES: CCCn1cnc2c1c(=O)n(CCCCC(C)=O)c(=O)n2C
- outcome [1]: inactive
- Potency [2]: inactive

SMILES: O=C(O)[C@@H]1CSCN1
- outcome [1]: inactive

SMILES: C[C@@H]1CC[C@@]2(OC1)O[C@H]1C[C@H]3[C@@H]4CC[C@H]5C[C@@H](O)CC[C@]5(C)[C@H]4CC(=O)[C@]3(C)[C@H]1[C@@H]2C
- activity change, negative = cytotoxic [1]: 18.9% [at 4.84 µM]
- activity change, negative = cytotoxic [2]: 21.2% [at 4.84 µM]

SMILES: COCCOC(=O)C1=C(C)NC(C)=C(C(=O)OC/C=C/c2ccccc2)C1c1cccc([N+](=O)[O-])c1 (stereo unspecified)
- outcome [1]: inactive

SMILES: OCC(CO)N[C@H]1C[C@](O)(CO)[C@@H](O)[C@H](O)[C@H]1O
- outcome [1]: inactive
- Potency [2]: inactive

SMILES: Cc1ncc(COP(=O)(O)O)c(C=O)c1O
- outcome [1]: inactive
- Potency [2]: inactive

SMILES: CCN(CC)CCSC(=O)C(c1ccccc1)c1ccccc1
- outcome [1]: inactive

SMILES: CN(C)CCN(Cc1ccccc1)c1ccccn1
- outcome [1]: inactive
- Potency [2]: inactive

SMILES: COc1ccc(Cl)cc1C(=O)NCCc1ccc(S(=O)(=O)NC(=O)NC2CCCCC2)cc1
- outcome [1]: inactive
- Potency [2]: inactive

SMILES: CN1[C@@H]2CC(OC(=O)[C@H](CO)c3ccccc3)C[C@H]1[C@@H]1O[C@@H]12 (stereo partly specified)
- outcome [1]: inactive

SMILES: c1ccc(CN(CC2=NCCN2)c2ccccc2)cc1
- outcome [1]: inactive
- Potency [2]: inactive

SMILES: Cc1cc2nc3c(=O)[nH]c(=O)nc-3n(C[C@H](O)[C@H](O)[C@H](O)CO)c2cc1C
- outcome [1]: inactive
- Potency [2]: inactive

SMILES: C[C@H](NC(CCc1ccccc1)C(=O)O)C(=O)N1CCC[C@H]1C(=O)O (stereo partly specified)
- outcome [1]: inactive
- Potency [2]: inactive

SMILES: CN(C)CCCN1c2ccccc2Sc2ccc(Cl)cc21
- outcome [1]: inactive

SMILES: Cc1ccc(C(C)C)cc2c(C)ccc1-2
- outcome [1]: inactive
- Potency [2]: inactive

SMILES: COc1cc(C)c(Cc2cnc(N)nc2N)cc1OC
- outcome [1]: inactive
- Potency [2]: inactive

SMILES: CC(CN1c2ccccc2Sc2ccccc21)N(C)C (stereo unspecified)
- outcome [1]: inactive

SMILES: NC1[C@H]2CN(c3nc4c(cc3F)c(=O)c(C(=O)O)cn4-c3ccc(F)cc3F)C[C@@H]12 (stereo partly specified)
- outcome [1]: inactive

SMILES: O=C1O[C@H](CO)[C@@H](O)[C@H](O)[C@H]1O
- outcome [1]: inactive
- Potency [2]: inactive

SMILES: Oc1cccc(O)c1
- outcome [1]: inactive
- Potency [2]: inactive

SMILES: CC1CC(OC(=O)C(O)c2ccccc2)CC(C)(C)N1C (stereo unspecified)
- outcome [1]: inactive
- Potency [2]: inactive

SMILES: Cc1cccc(Nc2cc(Cl)nc(SCC(=O)O)n2)c1C
- outcome [1]: inactive
- Potency [2]: inactive

SMILES: CCOC(=O)c1ccc(O)cc1
- outcome [1]: inactive
- Potency [2]: inactive

SMILES: CN(C)CC[C@@H](c1ccc(Cl)cc1)c1ccccn1
- outcome [1]: inactive
- Potency [2]: inactive

SMILES: CC(=O)Nc1ccc(/C=N/NC(N)=S)cc1
- outcome [1]: inactive
- Potency [2]: inactive

SMILES: CNCCCC1c2ccccc2C=Cc2ccccc21
- outcome [1]: inactive
- Potency [2]: inactive

SMILES: CC1=C(CC(=O)O)c2cc(F)ccc2/C1=C\c1ccc(S(C)(=O)=O)cc1
- outcome [1]: inactive
- Potency [2]: inactive

SMILES: CC(C)C(=O)c1c(C(C)C)nn2ccccc12
- outcome [1]: inactive
- Potency [2]: inactive

SMILES: CN1CCC[C@@H]1Cc1c[nH]c2ccc(CCS(=O)(=O)c3ccccc3)cc12
- outcome [1]: inactive
- Potency [2]: inactive

SMILES: CC[C@@]1(c2ccccc2)NC(=O)N(C)C1=O
- outcome [1]: inactive
- Potency [2]: inactive

SMILES: CCCCOc1cc(C(=O)OCCN(CC)CC)ccc1N
- outcome [1]: inactive
- Potency [2]: inactive

SMILES: COc1ccc(S(=O)(=O)Nc2nnc(CC(C)C)s2)cc1
- outcome [1]: inactive
- Potency [2]: inactive

SMILES: CCN(CC)C(C)CN1c2ccccc2Sc2ccccc21 (stereo unspecified)
- outcome [1]: inactive
- Potency [2]: inactive

SMILES: CCCCc1ncc(/C=C(\Cc2cccs2)C(=O)O)n1Cc1ccc(C(=O)O)cc1
- outcome [1]: inactive
- Potency [2]: inactive

SMILES: CC1(C)OC(=O)NC1=O
- outcome [1]: inactive
- Potency [2]: inactive

SMILES: CC/C=C(\C(=O)N[C@@H]1C(=O)N2C(C(=O)OCOC(=O)C(C)(C)C)=C(COC(N)=O)CS[C@H]12)c1csc(N)n1
- outcome [1]: inactive
- Potency [2]: inactive

SMILES: CSc1ccc2c(c1)C(N1CCN(C)CC1)Cc1ccccc1S2 (stereo unspecified)
- outcome [1]: inactive
- Potency [2]: inactive

SMILES: CNC(=O)Oc1ccc2c(c1)[C@]1(C)CCN(C)[C@@H]1N2C
- outcome [1]: inactive
- Potency [2]: inactive

SMILES: Cc1cccc(C)c1NC(=O)CN(CC(=O)O)CC(=O)O
- outcome [1]: inactive
- Potency [2]: inactive

SMILES: CN1CCOC(c2ccccc2)c2ccccc2C1 (stereo unspecified)
- outcome [1]: inactive
- Potency [2]: inactive

SMILES: CCC(=O)Nc1ccc(O)cc1
- outcome [1]: inactive
- Potency [2]: inactive

SMILES: NC(N)=NCCC[C@H](N)C(=O)O
- activity change, negative = cytotoxic [1]: 18% [at 4.84 µM]
- activity change, negative = cytotoxic [2]: 10.4% [at 4.84 µM]

SMILES: Nc1ccc(S(=O)(=O)Nc2ccc(Cl)nn2)cc1
- outcome [1]: inactive
- Potency [2]: inactive

SMILES: CCCc1c(OCCCCc2nn[nH]n2)ccc(C(C)=O)c1O
- outcome [1]: inactive
- Potency [2]: inactive

SMILES: CC(COc1ccccc1)NC(C)C(O)c1ccc(O)cc1 (stereo unspecified)
- outcome [1]: inactive
- Potency [2]: inactive

SMILES: O=C(O)COc1nn(Cc2ccccc2)c2ccccc12
- outcome [1]: inactive
- Potency [2]: inactive

SMILES: CC1(C)S[C@@H]2[C@H](NC(=O)Cc3ccccc3)C(=O)N2[C@H]1C(=O)O (tested in a mixture with another compound)
- outcome [1]: inactive
- Potency [2]: inactive

SMILES: CC(C)(C)NCC(O)COc1ccc(NC(=O)NC2CCCCC2)cc1 (stereo unspecified)
- outcome [1]: inactive
- Potency [2]: inactive

SMILES: O=C(Oc1ccccc1C(=O)O)c1ccccc1O
- outcome [1]: inactive
- Potency [2]: inactive
